Bioassay records deposited in PubChem by National Center for Advancing Translational Sciences (NCATS).
Sampled rows, rich in hits. Any-hit rate of the full collection: about 10%.
G9a block – blocks human histone lysine methyltransferase G9a. Potency, µM (series often up to 102 µM), inactives show top-dose activity, negative = inhibition, actives largely listed as inhibitors. 350,000 compounds, 8.8% hits. G9a H3K9 monomethylation, AlphaScreen, 2 h. AID 504332; note: potency is the fitted concentration of half-maximal effect; % is set by controls: 0 for no effect and ±100 for the full control effect; nearly all actives have a fitted effect of over 75% in size
Target sequence (Q96KQ7 913-1193 limits assumed): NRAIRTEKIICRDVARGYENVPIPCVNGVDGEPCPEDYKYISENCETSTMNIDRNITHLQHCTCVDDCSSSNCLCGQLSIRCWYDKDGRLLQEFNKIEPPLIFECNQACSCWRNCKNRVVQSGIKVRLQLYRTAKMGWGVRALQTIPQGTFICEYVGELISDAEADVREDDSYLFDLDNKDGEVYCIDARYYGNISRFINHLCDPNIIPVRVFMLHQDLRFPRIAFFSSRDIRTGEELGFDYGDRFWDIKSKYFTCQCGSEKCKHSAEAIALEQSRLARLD
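Enzyme 20 nM + cpd, 15 min RT; add b-H3K9 pep 500 nM / SAM 20 uM; 2 h RT; anti-H3K9me1 Ab 0.5 ug/mL + SA donor / anti-rabbit acceptor beads 20 ug/mL each, 10 min; AlphaScreen read.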
JMJD2A Tudor inh – JMJD2A Tudor domain (human) inhibition; O75164; AlphaScreen JMJD2A-Tudor / H3K4me3 peptide binding; Potency, µM (top dose mostly 114 µM), without a hit: at the top dose activity change, negative = inhibition, actives largely listed as inhibitors; 390,000 compounds, 4.4% hits; AID 504339; note: potency is the fitted concentration of half-maximal effect; % is set by controls: 0 for no effect and ±100 for the full control effect; nearly all actives have a fitted effect of over 50% in size
CtBP-E1A blk – blocks the CtBP interaction with E1A. AlphaScreen GST-E1A/His-CtBP binding, 1536-well; stronger effect = lower value. activity change, % (concentration not given with the values). 340,000 compounds, 0.49% hits; in the data active = activity change below about -65%; inconclusive = mostly about -30% to -63%; note: % is set by controls: 0 for no effect and ±100 for the full control effect
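GST-E1A and His-tagged CtBP (125 nM each as 5X stock) were preincubated with pin-transferred compound for 2 h at 37 °C in the dark, then glutathione donor and nickel acceptor beads were added for 1 h before AlphaScreen reading.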
BAZ2B block – BAZ2B (human) inhibition; AlphaScreen BAZ2B-H3K14Ac peptide displacement; 360,000 compounds, 4.4% hits; AID 504333; Potency, µM (highest dose often 114 µM), inactives show top-dose activity change, negative = inhibition, actives largely listed as inhibitors; note: potency is the fitted concentration of half-maximal effect; % is set by controls: 0 for no effect and ±100 for the full control effect; nearly all actives have a fitted effect of over 60% in size
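Complex of BAZ2B and biotin-H3K14Ac (50 nM apiece) forms over 30 min at RT, then faces library compounds up to 110 uM for another 30 min; AlphaScreen beads added, 20 min dark incubation, luminescence read.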
HP1b binding inh – HP1-beta chromodomain-methylated histone interaction inhibition. P83916. AlphaScreen HP1-beta / biotin-H3K9me3 peptide binding. Potency, µM (top dose mostly 114 µM), without a hit: top-dose activity change, negative = inhibition, usual class: inhibitors. 390,000 compounds, 0.56% hits. AID 540317; note: potency is the fitted concentration of half-maximal effect; nearly all actives have a fitted effect of over 70% in size
Target sequence (P83916 whole entry, looked up): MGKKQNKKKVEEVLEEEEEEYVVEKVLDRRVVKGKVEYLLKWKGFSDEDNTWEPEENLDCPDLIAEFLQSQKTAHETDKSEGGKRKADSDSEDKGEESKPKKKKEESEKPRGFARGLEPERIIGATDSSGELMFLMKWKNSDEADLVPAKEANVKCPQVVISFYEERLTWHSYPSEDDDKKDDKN
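Compound inhibition of the preformed complex between 50 nM HP1-beta and 50 nM biotinylated H3K9me3 peptide was read by AlphaScreen. Buffer was PBS pH 7.4 with 0.01% Tween-20. Incubations ran 30 min at room temperature, with 10 ug/mL donor/acceptor beads.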
Six1-Eya2 blk – Six1/Eya2 interaction inhibition | activity change, % (concentration not given with the values) | AlphaScreen GST-Six1/His-Eya2 binding, biochemical; stronger effect = lower value | Q15475+O00167 | 360,000 compounds, 0.56% hits; in the data active = activity change below about -65%; inconclusive = mostly about -30% to -63%; note: % is set by controls: 0 for no effect and ±100 for the full control effect
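Compounds are tested against tagged Six1 and Eya2 proteins bridged by glutathione donor and nickel acceptor beads; after a one-hour incubation at 37 °C without light, AlphaScreen emission is recorded.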
The depositor's hits bear a star; ? = inconclusive; nt = not tested or not shown; [ ] = dose if it differs, or a comment. Unless noted, calls come from the whole dose curve; as a rule, active = well fitted inhibition curve with a large enough effect; inconclusive = small, poorly fitted or top-dose-only effect; inactive = no such curve, though single readings can be large or run the other way.

SMILES	G9a block	JMJD2A Tudor inh	CtBP-E1A blk	BAZ2B block	HP1b binding inh	Six1-Eya2 blk
CCOc1ccc(C2c3c(oc4ccccc4c3=O)C(=O)N2CCCN2CCOCC2)cc1 (stereo not given)	?	-4.1%	0.9	-27.0%	31.4%	-1.7
Cc1cc(C)cc(NC(=O)Cn2nnc(-c3ccccc3F)n2)c1	3.4%[59 µM]	-10.4%	nt	-2.6%	59.7%	nt
CCOCCCN1C(=O)C(O)=C(C(C)=O)C1c1cccs1 (stereo not given)	nt	89.1µM*	11.3	nt	12.4%	9.1
CCOC(=O)c1ccc(NC(=O)CCn2c(=O)c3cccn3c3ccccc32)cc1	17.8%[59 µM]	-11.2%	nt	-1.4%	44.6%	nt
COc1cc(Cl)c(C)cc1NC(=O)c1nn(-c2ccc(C)cc2)c(=O)n(C)c1=O	-18.4%[59 µM]	-13.7%	nt	-4.1%	22.6%[57 µM]	nt
CCn1cc(C(=O)N2CCN(c3ccccc3F)CC2)c(=O)c2cc(S(=O)(=O)N(C)C3CCCCC3)ccc21	?	-25.3%	nt	nt	6.0%	nt
COc1cccc(CN(Cc2cccnc2)S(=O)(=O)c2ccc(-n3cnnn3)c(C)c2)c1OC	25.1µM*	?	10.1	?	20.5%	-1.1
O=C(O)CCCCCNS(=O)(=O)c1c(Cl)cccc1Cl	-29.1%[12.7 µM]	-18.9%	3.0	-8.4%	36.6%	2.4
OCCN(CCO)c1ccc(C(c2ccccc2Cl)c2ccc(N(CCO)CCO)cc2Cl)c(Cl)c1	44.7µM*	?	2.4	?	-14.4%	-14.8
CC(=O)c1ccc(N2CCN(S(=O)(=O)c3cc4c(cc3C)NC(=O)CO4)CC2)cc1	nt	10.9%	nt	-24.2%	18.6%	-1.0
COc1cccc(C2c3c(ncn(-c4ccccc4OC)c3=N)Oc3ccc4ccccc4c32)c1 (stereo not given)	nt	56.2µM*	nt	nt	nt	nt
Cc1cccc(CN2CCC(CNC(=O)c3c(C)oc4ncnc(N5CCCCC5)c34)CC2)c1	-22.4%[59 µM]	-24.3%	nt	2.0%[57.1 µM]	22.7%	nt
O=C1/C(=C/c2ccccn2)SC(=S)N1CCc1ccccc1	?	-17.3%	nt	-22.6%	12.4%	-14.6
CCCCNc1c(-c2ccc(OC)c(Sc3ccc(OC)cc3)c2)nc2ccccn12	-3.3%[12.7 µM]	44.7µM*	-18.4	39.8µM*	-16.4%	-20.1
COc1cc(/C=C2\C(=N)N3N=C(S(C)(=O)=O)SC3=NC2=O)ccc1OS(=O)(=O)c1ccc(C)cc1	10.4%[59 µM]	56.2µM*	nt	50.1µM*	-5.4%	-8.7
O=C1Cc2cc(S(=O)(=O)N3CCN(c4ccc(Br)cc4)CC3)ccc2N1	nt	141µM*	nt	nt	nt	nt
COc1ccc(CNC(=O)C(Cc2ccccc2)NS(=O)(=O)c2ccc3c(c2)CCN3C(C)=O)cc1 (stereo not given)	10.1%[59 µM]	-19.3%	nt	nt	31.9%	nt
O=C(NC(=S)Nc1ccc(F)c(Cl)c1)C1CC1	56.2µM*	-4.1%	-0.3	-14.4%	43.0%	0.8
COc1cc(OC)c(NC(=O)C2=C(C)C(=O)OC23CCCCC3)cc1Cl	-10.9%[59 µM]	-34.0%	nt	-26.7%	5.9%	nt
CC1S/C(=N/N=C2CCCCC2)NC1=O (stereo not given)	31.1%[59 µM]	?	-15.1	50.1µM*	43.7%	-7.4
S=c1[nH]nc(C2CCCCC2)n1/N=C/c1ccncc1	?	5.01µM*	0.4	-14.9%	-15.1%	14.1
COc1cccc(NC(=O)CSc2nnc(-c3cc(C)[nH]n3)n2N)c1	-4.2%[0.0925 µM]	-3.0%	nt	-18.7%	34.6%	-3.6
Cc1cccc(NS(=O)(=O)c2ccc(NC(=O)N3CCCC3)cc2)c1	6.0%[59 µM]	-17.7%	nt	5.9%	8.8%[57 µM]	nt
CC(C)CCOCC(O)CCC(=O)NNC(=S)Nc1ccccc1 (stereo not given)	28.2µM*	-11.1%	nt	-1.8%	24.4%	0.7
O=C(COc1c(Br)cc(Br)c2cccnc12)N1CCCCC1	8.1%	-10.6%	-6.9	?	37.4%	-11.8
SMILES	G9a block	JMJD2A Tudor inh	CtBP-E1A blk	BAZ2B block	HP1b binding inh	Six1-Eya2 blk
C=CCc1cc(C)ccc1OCCOCCn1ccnc1	10µM*	3.16µM*	-10.9	31.6µM*	28.2µM*	-18.8
Cc1ccc(S(=O)(=O)N2CCCCC2)cc1NC(=O)Cc1c[nH]c2ccccc12	-5.1%[59 µM]	?	-13.4	-6.0%	-4.3%	-13.2
Cc1ccc2oc(=O)c3cnn(CC(=O)N4CCN(c5ccccc5F)CC4)c3c2c1	-22.9%[59 µM]	-0.3%	nt	-2.9%	36.8%	nt
COc1cccc(CN2CCN(c3cccc(C(F)(F)F)c3)CC2)c1OC	6.31µM*	2.24µM*	-12.8	?	?	-3.3
Cc1ccc(Cl)cc1N1CCN(C(=O)Cn2c(-c3cccs3)cc3cc(F)ccc32)CC1	0.9%[59 µM]	-8.6%	nt	-2.4%	35.1%	nt
S=C(Nc1ccc2c(c1)OCCO2)Nc1ccccc1Cl	79.4µM*	-7.5%	2.8	-17.6%	1.0%	2.5
O=C(COC(=O)c1ccccn1)c1cccc(Br)c1	nt	12.6µM*	?	17.8µM*	19.0%	?
Cc1cc(C(=O)CSc2n[nH]c(N)n2)c(C)n1-c1cccc(F)c1	?	?	4.6	50.1µM*	-18.9%	-12.0
O=C(/C=C/c1cccnc1)c1ccc(F)c(F)c1	39.8µM*	-4.2%	-1.1	-16.4%	24.5%	6.2
COc1ccc(N=C2C(=O)N3c4c(cccc42)C(C)=CC3(C)C)cc1	10µM*	14.1µM*	-20.8	35.5µM*	28.2µM*	-22.4
O=C(CCN1N=C(c2ccccc2)CCC1=O)NCCc1ccc(Cl)cc1	-2.3%[59 µM]	-7.1%	nt	2.5%	22.3%	nt
O=C(COc1ccccc1)Nc1nc(-c2ccncc2)cs1	8.91µM*	-6.2%	-24.3	-12.7%	-19.2%	3.5
CCN(CC)S(=O)(=O)c1ccc(NCc2ccccn2)nc1	28.2µM*	70.8µM*	-3.9	?	13.1%	2.6
Cc1ccccc1C(=O)NCCN1CCC(n2c(=O)[nH]c3ccccc32)CC1	nt	nt	-1.3	nt	nt	-0.5
Cc1cc(Cl)ccc1NC(=O)c1cc2ccccn2n1	0.7%[59 µM]	20.5%	nt	7.9%	30.2%	nt
Fc1ccccc1N1CCN(C(c2ccncc2)c2nnnn2C2CCCC2)CC1 (stereo not given)	31.6µM*	-18.5%	8.8	0.2%	41.5%	-1.7
COc1cc(/C=C2/SC(=O)N(Cc3ccccc3)C2=O)ccc1OCc1ccncc1	-8.3%[12.7 µM]	?	16.7	-33.3%	19.4%	1.5
CCOC(=O)c1cccc(NC(=O)CC(c2cc(OC)c(OC)c(OC)c2)N2Cc3ccccc3C2=O)c1 (stereo not given)	-8.1%[59 µM]	-30.7%	nt	-11.3%	-0.7%	nt
Cc1cc(C)n(CC(=O)NC2C(=O)N3C(C(=O)O)=C(CSc4nnc(C)s4)CSC23)n1 (stereo not given)	39.8µM*	25.1µM*	8.9	70.8µM*	7.0%	-12.2
Cc1ccc(CNC(=O)CCCc2nnc3n(CC(C)C)c(=O)c4sccc4n23)cc1	0.7%[59 µM]	-13.6%	nt	-14.3%	0.9%	nt
N#Cc1ccc2c(c1)NC(=O)C1CCCN21 (stereo not given)	14.1µM*	-10.3%	11.2	-28.9%	23.0%	4.0
